These results are taken from PubChem BioAssay (NCI).

Common to all, as to assay: NCI-60 one-dose screen, 48 h (100 = growth as untreated, 0 = no growth, -100 = all killed)
The test system of assay [1] is T-47D breast.
The test system of assay [2] is BT-549 breast.
Assay [3] relates to MDA-MB-435 melanoma.
The subject of assay [4] is MCF7 breast.
Assay [5] deals with HCT-116 colon.
The test system of assay [6] is HCC-2998 colon.
The test system of assay [7] is KM12 colon.
The test system of assay [8] is MDA-MB-468 breast.
The subject of assay [9] is SW-620 colon.

About 83,000 compounds went through this panel and 20% of them were active in at least one assay; those are over-represented in the sample as a whole.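 Percent growth is the endpoint: 0 to 100 indicates growth inhibition (40 means 60% inhibition), 0 means no net growth, and negative values indicate cell death.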 Values without a mark were called inactive. The source made the active and inactive calls. The calls were made as follows: active = growth percent below 10; inactive = the rest.

Turning to `CC/C(=C(\c1ccc(O)cc1)c1ccc(OCCN(C)C(=O)COCCNC(=O)Cc2ccc3c(c2)CN([C@@H]2CCC(=O)NC2=O)C3=O)cc1)c1ccccc1`, the growth in assay [1] (1 µM) is 15.5%; in assay [1] (10 µM), 7.16% (active); in [2] (1 µM), -25.9% (active); in assay [2] (10 µM), -22.3% (active); in [3] (1 µM), 97%; in [3] (10 µM), 59.2%. Moreover, the growth was 33.4% in assay [4] (1 µM); 20% in assay [4] (10 µM); 94.2% in assay [5] (1 µM); 99.6% in [5] (10 µM); 64.5% in [6] (1 µM); 30.2% in assay [6] (10 µM). Further, the growth in assay [7] (1 µM) was 94.3%; in assay [7] (10 µM), 47.5%; in assay [8] (1 µM) it was -11.7% (active); in [8] (10 µM), -28.3% (active).
As for `O=C1Nc2cc(-c3ccc(NS(=O)(=O)c4ccc(-c5ccccc5)cc4)cc3)ccc2/C1=C/c1ccc[nH]1`, the growth in assay [1] (10 µM unless noted) is 3.17% (active); in [2] (10 µM unless noted), 3.7% (active); in assay [3] (10 µM unless noted), 40.3%; in assay [9] (10 µM unless noted), 8.95% (active); in [4] (10 µM unless noted) it was -25.2% (active); in assay [5] (10 µM unless noted) it was 20.3%. In addition, the growth in [6] (10 µM unless noted) was 50.8%; in [7] (10 µM unless noted) it was 34.2%.
Turning to `COc1sc(/C=N/NC(=O)c2[nH]c3ccc(Br)cc3c2-c2ccccc2)cc1Br`, the growth was 62% in assay [1] (10 µM unless noted); -29.1% (active) in assay [2] (10 µM unless noted); -26.5% (active) in [3] (10 µM unless noted); 6.77% (active) in [9] (10 µM unless noted); 4.42% (active) in assay [4] (10 µM unless noted); -5.78% (active) in assay [5] (10 µM unless noted). In addition, the growth in assay [6] (10 µM unless noted) was 8.54% (active); in assay [7] (10 µM unless noted) it was 2.33% (active).
`COc1cc(/C=N/NC(=O)c2ccc(OCc3nc4ccc(C)cc4[nH]3)cc2)cc(OC)c1OC`: the growth in assay [1] (10 µM unless noted) is 35.1%; in assay [2] (10 µM unless noted), 45.4%; in [3] (10 µM unless noted), 49.1%; in assay [9] (10 µM unless noted), 40.7%; in assay [4] (10 µM unless noted), 38.2%; in assay [5] (10 µM unless noted), 21.2%. Moreover, the values for the growth in assay [6] (10 µM unless noted), in assay [7] (10 µM unless noted) and in [8] (10 µM unless noted) were 65.5%, 57% and 41.5%, respectively.
As to `O=C(Cc1c(-c2ccccc2[N+](=O)[O-])n(-c2ncnc3c2c(-c2ccccc2)c(-c2ccccc2)n3Cc2ccccc2)[nH]c1=O)c1ccc(Cl)c(Cl)c1`, the growth in [1] (10 µM unless noted) was 6.14% (active); in assay [2] (10 µM unless noted) it was -17.2% (active); in [3] (10 µM unless noted), 2.32% (active); in assay [9] (10 µM unless noted) it was 31.3%; in assay [4] (10 µM unless noted), 11.9%; in assay [5] (10 µM unless noted), 13.7%. In addition, the growth in [6] (10 µM unless noted) was 24.9%; in [7] (10 µM unless noted), 15.7%.
Turning to `CC/C(=C(/c1ccc(O)cc1)c1ccc(OCCN(C)C(=O)COCCOCCNC(=O)Cc2ccc3c(c2)CN([C@@H]2CCC(=O)NC2=O)C3=O)cc1)c1ccccc1`, the growth in [1] (1 µM) is 19.2%; in assay [1] (10 µM), 6.14% (active); in assay [2] (1 µM), -20.3% (active); in assay [2] (10 µM), -26% (active); in assay [3] (1 µM) it was 107%; in [3] (10 µM), 73.6%. Besides, the growth is 84.2% in [9] (1 µM); 29.6% in assay [9] (10 µM); 36.1% in assay [4] (1 µM); 19.6% in [4] (10 µM); 96.4% in assay [5] (1 µM); 101% in [5] (10 µM). The growth in assay [6] (1 µM) is 97.3%; in assay [6] (10 µM), 48.9%; in assay [7] (1 µM), 105%; in assay [7] (10 µM) it was 50.3%; in assay [8] (1 µM), 1.33% (active); in assay [8] (10 µM) it was -15.7% (active).
Consider `COc1ccc2[nH]c(=O)c(CSc3ccccc3Nc3nccc(-c4ccc(C(F)(F)F)cc4)n3)cc2c1`, for which the growth in assay [1] (10 µM unless noted) is 11.3%; in [2] (10 µM unless noted), -10.4% (active); in assay [3] (10 µM unless noted) it was 32.3%; in assay [9] (10 µM unless noted), 17.5%; in assay [4] (10 µM unless noted) it was -17.5% (active); in [5] (10 µM unless noted), -8.91% (active). In addition, the growth is 18.8% in [6] (10 µM unless noted) and 29.2% in assay [7] (10 µM unless noted).
Regarding `NS(=O)(=O)c1ccc(Nc2nc(N/N=C/c3cc(Br)c(O)c(Br)c3)nc(Nc3ccccc3)n2)cc1`, the growth in assay [1] (10 µM unless noted) is 25.5%; in assay [2] (10 µM unless noted), -14.3% (active); in assay [3] (10 µM unless noted), 56.5%; in [9] (10 µM unless noted) it was 41.2%; in assay [4] (10 µM unless noted), 37.7%; in [5] (10 µM unless noted), 28.9%. Also, the growth was 5.2% (active) in assay [6] (10 µM unless noted) and 61.7% in assay [7] (10 µM unless noted).
In the case of `CC/C(=C(/c1ccc(O)cc1)c1ccc(OCCN(C)C(=O)CCOCCNC(=O)Cc2ccc3c(c2)CN([C@@H]2CCC(=O)NC2=O)C3=O)cc1)c1ccccc1`, the growth in assay [1] (1 µM) was 20.9%; in assay [1] (10 µM) it was 25%; in assay [2] (1 µM) it was -12.9% (active); in assay [2] (10 µM), -25.9% (active); in [3] (1 µM), 104%; in [3] (10 µM), 85%. Further, the growth was 70.6% in [9] (1 µM); 36% in assay [9] (10 µM); 34.7% in assay [4] (1 µM); 31.5% in assay [4] (10 µM); 100% in [5] (1 µM); 92.4% in assay [5] (10 µM). For the same molecule, the growth in [6] (1 µM) was 97.3%; in assay [6] (10 µM) it was 78.3%; in assay [7] (1 µM), 95.3%; in [7] (10 µM), 66.7%; in assay [8] (1 µM), -2.35% (active); in assay [8] (10 µM), -18.2% (active).
On to `Cc1ccc(C2CC(c3ccc(S(=O)(=O)NCCNc4nc(N(C)C)nc(N5CCOCC5)n4)cc3)=Nc3c(N)nc(N)nc3N2)cc1` (stereo not given), for which the growth in [1] (10 µM unless noted) was 43.8%; in assay [2] (10 µM unless noted), 35.2%; in [3] (10 µM unless noted), 63.6%; in assay [9] (10 µM unless noted), 81.2%; in [4] (10 µM unless noted) it was 27.6%; in assay [5] (10 µM unless noted) it was 38.7%. Also, the growth in [6] (10 µM unless noted) and in assay [7] (10 µM unless noted) was 47.9% in each case.
Take `COc1ccc(/C=C/c2nc3ccccc3n3c(-c4cccc([N+](=O)[O-])c4)nnc23)cc1`: the growth is -7.62% (active) in assay [1] (10 µM unless noted); -87.5% (active) in [2] (10 µM unless noted); -46.5% (active) in [3] (10 µM unless noted); -22.3% (active) in assay [9] (10 µM unless noted); -64.5% (active) in assay [4] (10 µM unless noted); -76.2% (active) in assay [5] (10 µM unless noted). The figures for the growth in assay [6] (10 µM unless noted) and in assay [7] (10 µM unless noted) were -84.5% (active) and -67.3% (active), respectively.
Turning to `COc1cc2cc(C(=O)N3C[C@@H](CCl)c4c3cc(OC(=O)N(C)CCSSCCN3CCOCC3)c3ccccc43)[nH]c2c(OC)c1OC`, the growth in assay [1] (10 µM unless noted) is -6.52% (active); in assay [2] (10 µM unless noted) it was -58.5% (active); in assay [3] (10 µM unless noted), -41.2% (active); in [9] (10 µM unless noted) it was 6.21% (active); in assay [4] (10 µM unless noted), -33.5% (active); in [5] (10 µM unless noted), -12.9% (active). Moreover, the growth in [6] (10 µM unless noted) was -58.7% (active); in [7] (10 µM unless noted) it was -31.1% (active).
